{"source": "PubChem BioAssay AID1508600", "about": "(Functional Genomics Laboratory (NCATS/FGL), 2020)", "note": "Hit rate of the full screen: of about 53,000 sequences, about 3,700 (7%) were called active.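 The calls were made as follows: active = gene knockdowns whose robust z-score for IL-1 alpha signal is at least 2 or at most -2, so actives lie on both sides; inactive = the rest.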 Many of the other results were omitted from the sample, so actives are more common in it than they were.", "data": [{"experiment": "Components of the Cytosolic LPS Sensing Pathway: Gene Identification via Genome-wide siRNA Screen;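 also: robust z of the log signal after scaling to non-targeting control siRNA wells of the plate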", "settings": "RAW264.7 macrophages, IL-1a HTRF, actives lie on both sides, screened at 100 nM (by protocol), cells primed 5 h with Pam3CSK4 first", "how_it_was_run": "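Three distinct siRNAs per gene were tested singly at 100 nM in RAW264.7 macrophages. Following Pam3CSK4 priming and 24 hour LipidA transfection, IL-1a secretion was read by HTRF.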", "values": [{"sequence": "GGAUGAGCAGAUGCUCCAATT against Mtmr7", "z-score": "0.451 (inactive)"}, {"sequence": "GGCCUUCAACGAUUCAAUCTT against Olfr770", "z-score": "1.35 (inactive)"}, {"sequence": "UGUGCCCUAUAGAACCUGUTT against Krtap13-1", "z-score": "0.394 (inactive)"}, {"sequence": "GGAAAUCAACAGCUCACAUTT against B3gnt9", "z-score": "-0.327 (inactive)"}, {"sequence": "GGAAGAUACAAGUCUUUUUTT against Akap12", "z-score": "1.85 (inactive)"}, {"sequence": "CCCGAGAAUACACCAUCAATT against Rpl31", "z-score": "0.347 (inactive)"}, {"sequence": "GGGAAAGAUAAGCUCAAGGTT against Sh2d2a", "z-score": "1.32 (inactive)"}, {"sequence": "GCUCAAACGAAAUGAUUCATT against Gys2", "z-score": "2.01 (active)"}, {"sequence": "GCUGUAACCAACAUACCUCTT against Inka1", "z-score": "-0.91 (inactive)"}, {"sequence": "GGCUCUUGAAAAAAACCCATT against Utp11", "z-score": "0.441 (inactive)"}, {"sequence": "GGAUCAAGCCGAACAGUUCTT against Pigk", "z-score": "2.34 (active)"}, {"sequence": "CCUGAUCUAAUCCUAAAUGTT against Pgr", "z-score": "-0.171 (inactive)"}, {"sequence": "GGUCAACGUGUAUGUAUUUTT against Lrat", "z-score": "-1.27 (inactive)"}, {"sequence": "GGAGAUCUUCAACUGCCACTT against Rps6kl1", "z-score": "0.842 (inactive)"}, {"sequence": "CCUCUCAACCACUGACUGATT against Gpatch4", "z-score": "0.836 (inactive)"}, {"sequence": "GCAGGCUACCUCUAAUCCATT against Slc23a3", "z-score": "-0.241 (inactive)"}, {"sequence": "CGUGGAAAGAAAAUUAUCATT against Psmd11", "z-score": "-2.21 (active)"}, {"sequence": "GCGACUUUAGCUAAACAUGTT against Kcns2", "z-score": "1.79 (inactive)"}, {"sequence": "GGCUUAUUAUCAGGAAAUGTT against Plcz1", "z-score": "-1.32 (inactive)"}, {"sequence": "GGACAAAUUUCUUUUCCUUTT against Atp10a", "z-score": "-0.448 (inactive)"}, {"sequence": "GGUGGAGUUAACGAGAAACTT against Ccn1", "z-score": "0.69 (inactive)"}, {"sequence": "GCUUAAGAGAUUCAAAUUGTT against Olfr1317", "z-score": "0.036 (inactive)"}, {"sequence": "CCGCACAGACCAUAGUAGATT against Pudp", "z-score": "0.261 (inactive)"}, {"sequence": "GGUCUUUGAAUGGAACAAUTT against Aldh7a1", "z-score": "-1.04 (inactive)"}, {"sequence": "CCAGGCAGCUAAACUGUGUTT against Tex11", "z-score": "-0.11 (inactive)"}, {"sequence": "CCGUAGCGAGACUUACAUCTT against Asic3", "z-score": "1.88 (inactive)"}, {"sequence": "GGCACAGAGAUUGAAGAUCTT against Sry", "z-score": "2.04 (active)"}, {"sequence": "GCCUGAGGAAUCGUGACAUTT against Olfr51", "z-score": "-1.58 (inactive)"}, {"sequence": "GGAGGAGAGAUGGUAAUCCTT against Olfr729", "z-score": "-0.185 (inactive)"}, {"sequence": "GGACGGAGGAUUCUGAAACTT against Prepl", "z-score": "2.42 (active)"}, {"sequence": "GCUGAGGAAAUGCGAAGUCTT against Tmem98", "z-score": "0.0406 (inactive)"}, {"sequence": "GGUCGACAUUGAAGCUAUUTT against Ralyl", "z-score": "-0.517 (inactive)"}, {"sequence": "GGAUGUGGUUCGAGUAUGGTT against Pou5f1", "z-score": "1.79 (inactive)"}, {"sequence": "GGAGAGUCAAGUCUUUUCUTT against Dnal4", "z-score": "0.0546 (inactive)"}, {"sequence": "GGGCUAUGUUGUCUCAAAATT against Gsdma2", "z-score": "0.861 (inactive)"}, {"sequence": "GGGAAAAUGGAAAAUACAUTT against Emc3", "z-score": "2.59 (active)"}, {"sequence": "CGAGGACUCAAUAGUAGCCTT against Proser3", "z-score": "-0.678 (inactive)"}, {"sequence": "GCUUGAUUGUCAGUUGGAATT against Tcp11", "z-score": "-0.364 (inactive)"}, {"sequence": "CCCUUUCAUUGUGCAUUAATT against Hdhd2", "z-score": "-2.22 (active)"}, {"sequence": "GCGAGAGUGAAAACAUCCATT against Fam78b", "z-score": "0.331 (inactive)"}, {"sequence": "GGAUUUUUGACUGUGAUUCTT against Pak1ip1", "z-score": "-1.57 (inactive)"}, {"sequence": "GCUUCAACAGUAAUAAUCGTT against Adamtsl1", "z-score": "2.75 (active)"}, {"sequence": "GGAACUGAUUGAAAACAUCTT against Syce2", "z-score": "2.97 (active)"}, {"sequence": "GGAACUGUCACAACUGCUATT against Acat3", "z-score": "3.22 (active)"}, {"sequence": "GGAACUCAUGUGAAGCUCCTT against Ssu72", "z-score": "-0.544 (inactive)"}, {"sequence": "GCCAAGUACUCGUUUCCACTT against Wtap", "z-score": "0.826 (inactive)"}, {"sequence": "CCACAGGGAGACAUGAUAUTT against Coprs", "z-score": "-0.292 (inactive)"}, {"sequence": "GCUCAUGACACUCUUCCUGTT against Spib", "z-score": "1.45 (inactive)"}, {"sequence": "GGCCCUUUGAGUCGUUCCUTT against Batf3", "z-score": "2.6 (active)"}, {"sequence": "CCUGGAACUUGUUGGAAGCTT against Igsf3", "z-score": "0.799 (inactive)"}, {"sequence": "GCACACGUCCUAUAAAAAUTT against Rad54b", "z-score": "0.532 (inactive)"}, {"sequence": "GGAAAGCAGACAUCGACCUTT against Rps18", "z-score": "-0.848 (inactive)"}, {"sequence": "GCAUAUGAUUGUCAUGAGUTT against Olfr319", "z-score": "-1.47 (inactive)"}, {"sequence": "GGCGACACAAUAAGACAGATT against Wdr19", "z-score": "0.648 (inactive)"}, {"sequence": "GCUAGUGACUUUGAGAUUGTT against Msh5", "z-score": "-0.75 (inactive)"}, {"sequence": "GGUAGGAAACCUCUCAGAGTT against Kcnc1", "z-score": "0.85 (inactive)"}, {"sequence": "GGCUGUAAUUUUGAACAAUTT against Rnf17", "z-score": "-1.42 (inactive)"}, {"sequence": "GCCCAAAAGUAUAAACCAGTT against Peg12", "z-score": "0.318 (inactive)"}, {"sequence": "GGCUAUAGGUUUCUGGGAATT against Fzd6", "z-score": "4.94 (active)"}, {"sequence": "GGCUUUAGAGAAAGAAGUATT against Med4", "z-score": "1 (inactive)"}, {"sequence": "GGCCCAGCAUGCAAGUUAUTT against Sh2d2a", "z-score": "2.17 (active)"}, {"sequence": "CCAUGGAAUCUCCUAUACCTT against C4bp", "z-score": "-0.679 (inactive)"}, {"sequence": "GAGAAGAAAAAAUGCAGUGTT against Olfr825", "z-score": "0.0375 (inactive)"}, {"sequence": "GGUGGAGAUUGUUUGUAAATT against Lratd1", "z-score": "1.56 (inactive)"}, {"sequence": "GGGAAAGCACUCCAACACATT against Frem1", "z-score": "-2.12 (active)"}, {"sequence": "GGAUAACCUAUCGAAUCUCTT against Dsg4", "z-score": "1.26 (inactive)"}, {"sequence": "GGCAAACAACUGAAUAAGGTT against Pbsn", "z-score": "-0.611 (inactive)"}, {"sequence": "GGGUCACACUUCAUGGCUUTT against Pofut1", "z-score": "-2.07 (active)"}, {"sequence": "GGCAGUAUUGACUCCUACCTT against 6430548M08Rik", "z-score": "-0.973 (inactive)"}, {"sequence": "GGCAAAGUUGCCAGAUGAATT against Mettl23", "z-score": "2.42 (active)"}, {"sequence": "GAGAGCGGAGAGAUCAAAGTT against Iltifb", "z-score": "0.108 (inactive)"}, {"sequence": "GCAACAUUAGGAUUUAUAGTT against Gask1b", "z-score": "0.0376 (inactive)"}, {"sequence": "GGACCUAAACAACGUGUUGTT against Klf2", "z-score": "2.74 (active)"}, {"sequence": "CCUGAUGGGUUACCUAUGCTT against Col25a1", "z-score": "-0.379 (inactive)"}, {"sequence": "GGCAAGAUCUUCAAGUGAATT against Eef1g", "z-score": "-0.809 (inactive)"}, {"sequence": "GGAUCUUUUAGCUAACCUATT against Tesk2", "z-score": "1.84 (inactive)"}, {"sequence": "CGUGGACUAAAAGUUUUCATT against Mmp12", "z-score": "3.63 (active)"}, {"sequence": "GCCCAACGUGGUGUACAUUTT against Gask1b", "z-score": "4.04 (active)"}, {"sequence": "GGCACAGACUAAGGUAUAGTT against Adra2c", "z-score": "-1.51 (inactive)"}, {"sequence": "GGAAAAGUAUUGGUAGACGTT against Steap4", "z-score": "-1.73 (inactive)"}, {"sequence": "GCAGUUCUCCUAUUUCAUCTT against Cdc45", "z-score": "2.03 (active)"}, {"sequence": "GGAAGCGUAAAUAAGUGUCTT against Emp2", "z-score": "0.772 (inactive)"}, {"sequence": "GGGAGAGCUGCUGUUUUUCTT against Rxfp3", "z-score": "1.46 (inactive)"}, {"sequence": "GGUCUCAUAGAGUGUUACUTT against Anapc7", "z-score": "4.38 (active)"}, {"sequence": "CCAUCGUAUUUAACCACAUTT against Dtymk", "z-score": "0.206 (inactive)"}, {"sequence": "GGCAAUAUGUCGUAUGUAATT against Sfmbt2", "z-score": "-2.13 (active)"}, {"sequence": "CCAAGUAAUUCCUACUACUTT against Olfr1100", "z-score": "-0.25 (inactive)"}, {"sequence": "CCCAAGCAACCCUUAUCAATT against Mcee", "z-score": "-0.315 (inactive)"}, {"sequence": "CGAGAGUGGGUGGGUUGAATT against Zfp950", "z-score": "0.628 (inactive)"}, {"sequence": "GGAACCUAUUUUUUCGUAUTT against Gen1", "z-score": "-0.322 (inactive)"}, {"sequence": "GGCAUUUCUGUUCUGUAAGTT against Sh3bgrl", "z-score": "-0.783 (inactive)"}, {"sequence": "GGGUUCACAUGGCAUAGUCTT against Zfp1", "z-score": "-0.0137 (inactive)"}, {"sequence": "GGGAUGUGUCCUGACUUUUTT against Zfp941", "z-score": "-0.402 (inactive)"}, {"sequence": "CGGAUCUGAGAUAAAGACGTT against Arsj", "z-score": "1 (inactive)"}, {"sequence": "GGUAGUGAAAAUGAAGAGUTT against Gtf2h1", "z-score": "0.892 (inactive)"}, {"sequence": "GCCUAUACUAUAGAAUUACTT against Sgsm2", "z-score": "2.2 (active)"}, {"sequence": "GGAAUGAUGAAGAGUGUCCTT against Btla", "z-score": "-0.0564 (inactive)"}, {"sequence": "GCCUAAAGCUUUUCUACAATT against Mlph", "z-score": "0.161 (inactive)"}, {"sequence": "GCGACACAUUCGAUCUCAGTT against Mecom", "z-score": "4.11 (active)"}, {"sequence": "GGUCACCAUCAUCAUCAAUTT against Carmil1", "z-score": "0.484 (inactive)"}, {"sequence": "CCAGGUGAAAACCAGGAUATT against Olfr205", "z-score": "0.925 (inactive)"}, {"sequence": "GGUCAAAGUCUAGGAGUUUTT against Spp1", "z-score": "2.56 (active)"}, {"sequence": "GGUACCUGAGGUAGAAAAGTT against Pnma3", "z-score": "-2.5 (active)"}, {"sequence": "CGGAUUCGUCUGUUUUCUGTT against Ddi2", "z-score": "1.97 (inactive)"}, {"sequence": "GGCUGAGUGAAUUGGGAAUTT against Olfr419", "z-score": "1.28 (inactive)"}, {"sequence": "CCAUUGACUUACUUCUAAGTT against Gimap6", "z-score": "0.58 (inactive)"}, {"sequence": "CUUGUCAAGUGAUGAAAUGTT against Xlr", "z-score": "-0.546 (inactive)"}]}]}
